PubChem BioAssay (Tox21)
Unmarked numbers belong to inactive results. Activity calls are given as the source filed them. The call rests on the fitted dose curve; in most records, active means well fitted curve in the direction sought with a large enough effect in the repeat runs; inconclusive means weak or mixed curves; inactive means flat fitted curve, though single readings scatter.

Assay: qHTS assay to test for compound auto fluorescence at 535 nm (green) in HEK293 cell free culture (AID 720682)
Conditions: cell-free medium, green autofluorescence 485/535 nm, active compounds read high; series mostly up to 91.3 µM
Source text: U.S. Tox21 Program National Center for Advancing Translational Sciences [NCATS] NIH Chemical Genomics Center [NCGC] U.S. Environmental Protection Agency [EPA] National Institutes of Environmental Health Sciences [NIEHS] National Toxicology Program [NTP] U.S. Food and Drug Administration [FDA] Tox21 Assay Overview: Compound auto fluorescence often interferes with screening of the compound library against various biological targets and signaling pathways. Some of these compounds may have fluorophoric properties. Such properties may interfere with the assay outputs resulting in false positives and/or negatives. To decrease such complications and ensure the compound activities are relevant in terms of biological response, the Tox21 10K compound library was screened for auto fluorescence. From the fluorophores used as reporter signals in our screening assays, the auto fluorescence equivalencies of compounds against three fluorophores have been evaluated: Triamterene, Fluorescein and Rose Bengal sodium for blue, green and red fluorescence, respectively. The fluorescence intensities were measured using Excitation/Emission wavelengths at 405/460nm, 485/535nm and 540/590nm for blue, green and red labels, respectively. This assay includes the green fluorescence data.
Tox21 Assay Protocol Summary: 5 uL of culture medium (DMEM containing 10% FBS) per well was dispensed into black wall/clear bottom 1536-well plates using a Multidrop Combi Dispenser (ThermoFisher Scientific, Waltham, MA). After 23 nL compound or DMSO vehicle was transferred into assay plate by a pintool work station (Kalypsys, San Diego, CA), fluorescence intensities in the assay plates were measured by an Envision (PerkinElmer, Shelton, CT) plate reader using three labels for measuring blue, green and red fluorescence at […] 460, 535 and 590nm respectively.
On the % scale 0 is the no-effect control and ±100 the full control effect.

Compound	outcome	activity change
CCCOC(=O)Cc1ccc(OCC(=O)N(CC)CC)c(OC)c1	inactive	
COc1ccc(CN2CCNCC2)c(OC)c1OC		-0.0737% [at 18.6 µM]
NCCOS(=O)(=O)O	inactive	
Clc1cc2c(cc1Cl)Oc1cc(Cl)c(Cl)cc1O2		-0.0409% [at 0.37 µM]
C=C(Cl)CSC(=S)N(CC)CC	inactive	
Cc1ccc2cc(C)ccc2c1	inactive	
Cc1ccc(Cl)c(O)c1	inactive	
CC(C)(C)NC[C@H](O)c1ccc(O)cc1Cl	inactive	
CC(C)[C@]12CC(=O)[C@H](C)[C@H]1C2	inactive	
O=C(NC(=O)c1c(F)cccc1F)Nc1cc(Cl)c(F)c(Cl)c1F	inactive	
CC(C)N(Cc1ccccc1)C(=O)C(C)(C)C	inactive	
C/C=C/CC#N	inactive	
CCNc1nc(NCC)nc(SC)n1	inactive	
CCOC(=O)c1ncn2c1CN(C)C(=O)c1c(I)cccc1-2	inactive	
O=S1(=O)OCCO1	inactive	
COC1=CC(=O)O[C@@H](/C=C/c2ccccc2)C1	inactive	
Nc1c(Cl)c(F)nc(OCC(=O)O)c1Cl	inactive	
COc1ccccc1OC	inactive	
CC(Cl)(Cl)Cl	inactive	
ClCOCCl	inactive	

Compound	outcome	activity change
c1ccc2c(c1)CCNC2	inactive	
OCC(Cl)CCl (stereo not given)	inactive	
CCOC(=O)C(SP(=S)(OC)OC)c1ccccc1 (stereo not given)	inactive	
CCOC(=O)C(Cl)Cc1cc(-n2nc(C)n(C(F)F)c2=O)c(F)cc1Cl (stereo not given)	inactive	
CNC(=O)NC(O)C(Cl)(Cl)Cl (stereo not given)	inactive	
CC(Cc1ccccc1)NCCn1cnc2c1c(=O)n(C)c(=O)n2C (stereo not given)	inactive	
CCCCCCCCBr	inactive	
C=C(Cl)CCl	inactive	
CN1C(=O)COc2c(C(=O)NC3CN4CCC3CC4)cc(Cl)cc21 (stereo not given)	inactive	
CC(=O)CN(CC(C)=O)N=O	inactive	
Cc1cccc2sc3nncn3c12	inactive	
Oc1ccc2c3c1O[C@H]1[C@@H](O)C=C[C@H]4[C@@H](C2)NCC[C@@]341	inactive	
C=CCN1CC[C@]23CCCC[C@H]2[C@H]1Cc1ccc(O)cc13	inactive	
CCC1(c2ccccc2)C(=O)N(COC)C(=O)N(COC)C1=O	inactive	
O=C(Cl)CCl	inactive	
O=[N+]([O-])c1cccc(CCl)c1	inactive	
COc1ccc2c(C(=O)c3ccc(Cl)cc3)c(C)n(CC(=O)O)c2c1	inactive	
CC(C)C(C)(N)C#N (stereo not given)	inactive	
CNC(=O)O/N=C(/CSC)C(C)(C)C	inactive	
O=c1[nH]c2ccccc2o1	inactive	
